# KB-3-1 tox = KB-3-1 parental cell cytotoxicity | 1.4% of 400,000 active | Potency, µM (highest dose often 46.1 µM), hits mostly cytotoxic | KB-3-1 viability, CellTiter-Glo ATP luminescence, 72 h; further: nearly all actives have a fitted effect of over 60% in size
#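 Cells are dispensed, compounds pinned in, plates held at 37 °C for 72 h, then CellTiter-Glo is added and luminescence read after 10 minutes. Cell line: parental KB-3-1 in phenol-red-free DMEM, 10% FBS.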
# TGFb SMAD3 inh = inhibitors of TGF-b signaling | HepG2 CAGA-GFP TGF-b/SMAD3 reporter, GFP fluorescence, 18 h; TGF-beta stimulated, 500 pg/mL final | Potency, µM (highest dose often 46.1 µM), hits mostly inhibitors | 1.2% of 410,000 active; further: nearly all actives have a fitted effect of over 65% in size
#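 Inhibition was scored as loss of TGF-beta-induced (500 pg/mL final, 18 hours, 37 degrees C) GFP in HEPG2 cells carrying a CAGA-GFP reporter, in DMEM with 1% FBS. Well GFP was summed per cell; Activity was normalised to unstimulated and stimulated DMSO wells, then concentration-response fitting.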
# KB-V1 MDR tox = kills drug-selected multidrug resistant KB-V1 cells; KB-V1 MDR cells viability, CellTiter-Glo, 72 h; Potency, µM (titrated, usually from 46.1 µM), actives largely listed as cytotoxic; 3.4% of 400,000 active; further: nearly all actives have a fitted effect of over 60% in size
#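 Cytotoxicity toward P-gp-expressing KB-V1 cells was determined as loss of CellTiter-Glo luminescence after 72 h at 37 degrees C. Compounds were tested in quantitative HTS format across a concentration range, with curves fitted to normalized data.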
# HT1080 IDH1KD tx = HT-1080 IDH1 knockdown cell toxicity (counter line). HT-1080 IDH1 knockdown viability, ATP luminescence, 48 h. AID 686971. 2% of 360,000 active. Potency, µM (doses to about 46.1 µM), usual class: cytotoxic
#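 Viability of IDH1-knockdown HT-1080 fibrosarcoma cells was assessed by CellTiter-Glo after 48 h at 37 °C with titrated compound; concentration-effect curves were classified by fit quality and response size.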
# HepG2 viability = counter-screen for TGF-b inhibitors: cytotoxicity in HepG2 cells; HepG2 CAGA-GFP viability, ATP luminescence, 18 h; Potency, µM (top dose mostly 46.1 µM), actives largely listed as cytotoxic; 0.76% of 410,000 active
#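 HepG2 CAGA-GFP cells (1000/well, DMEM with 1% FBS) received compound, then TGF-beta at 500 pg/mL final, and were incubated 18 hours at 37 degrees C. Viability was read by CellTiter-Glo luminescence. Media-only wells were set as complete cell-killing and DMSO as no toxicity.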
# HT1080-NT tox = kills 2HG-producing HT-1080-NT fibrosarcoma cells; HT-1080-NT fibrosarcoma viability, CellTiter-Glo ATP luminescence, 48 h; Potency, µM (series often up to 46.1 µM), most hits filed as cytotoxic; 1.6% of 360,000 active;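 further: NT is the 2HG producing partner of a matched IDH1 knockdown line; nearly all actives have a fitted effect of over 55% in size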
#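 Toxicity toward the 2HG-producing NT line was scored as %Activity, normalised to DMSO and no-cell wells, from CellTiter-Glo luminescence after 48 hours' treatment.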
# Hits are given with their value; – = inactive; ? = inconclusive; · = no result given; [ ] = another dose, or the depositor's remark. Shown are actives, neighbours in structure and some others; about 6.6% of the full set was active somewhere. The call rests on the fitted dose curve; in most records, active means well fitted curve in the direction sought with a large enough effect; inconclusive means small, poorly fitted or top-dose-only effect, or another doubt; inactive means no such curve, though single readings can be large; an effect the other way counts as inactive or inconclusive.
SMILES,KB-3-1 tox,TGFb SMAD3 inh,KB-V1 MDR tox,HT1080 IDH1KD tx,HepG2 viability,HT1080-NT tox
COc1cccc(N2CCN(C(=O)c3ccc(CS(=O)Cc4ccc(Cl)cc4)o3)CC2)c1 (stereo not drawn),–,–,16µM,–,–,–
CN(C1=NC(=O)C(CC(=O)Nc2ccc(Br)cc2)S1)c1ccc(O)cc1 (stereo not drawn),–,?,–,7.9µM,–,?
COc1ccccc1/C=C/c1nc(C#N)c(N2CCN(c3ccccc3)CC2)o1,–,–,–,·,–,·
COC(=O)[C@@H]1Cc2c([nH]c3ccccc23)C(C)(C)N1C(=O)CCl,?,?,?,18.4µM,–,?
O=S(=O)(NCC(c1ccco1)S(=O)(=O)c1cccs1)c1ccc(Cl)cc1 (stereo not drawn),·,?,·,·,–,·
O=C(COC(=O)/C=C/c1ccc([N+](=O)[O-])cc1)NCC1CCCCC1,–,–,–,–,–,–
Cc1ccc(-c2csc(=S)n2CC(=O)OCC(=O)NC(C)C(C)C)cc1 (stereo not drawn),–,?,16µM,–,–,–
Cc1ccc(CSc2nc3c(cc2C#N)CCC3)cc1,–,–,–,–,–,–
c1ccc(Cn2nnc3c(N4CCc5ccccc5C4)ncnc32)cc1,–,–,15µM,–,–,–
CC(C)CC(=O)OCc1cc(=O)n2nc(C3CCCCC3)sc2n1,–,–,–,·,–,·
Cc1ccc(NC(=O)Nc2nnc(SCC(=O)N(C(C)C)C(C)C)s2)cc1,·,–,·,·,–,·
CCCCn1nnnc1C(c1cc2ccccc2o1)N1CCN(c2cc(C)nc3ccccc23)CC1 (stereo not drawn),?,·,?,?,·,18µM
C[C@@H]1Cc2c(O)c(O)cc(O)c2C(=O)O1,–,–,–,–,–,–
COc1ccc(C(=O)c2ccc(N(C)C)cc2)c2ccccc12,5.17µM,?,2.06µM,2.82µM,–,1.58µM
Cc1ccc([C@@H]2CC(=O)[C@@H]3CN(S(=O)(=O)c4ccccc4C)[C@H](c4ccc(Cl)cc4)C[C@@H]3N2S(=O)(=O)c2ccc(C)cc2)cc1,3.7µM,–,?,–,–,–
COc1ccc(CNC(=O)CCCn2nc(C)c([N+](=O)[O-])c2C)cc1OC,–,–,?,–,–,–
Cc1noc(C)c1COC(=O)c1csc2c1CCC(C)C2 (stereo not drawn),–,–,20.6µM,–,–,–
COc1cccc(C(=O)Nc2ccc(-c3nc4ccccc4s3)cc2Cl)c1,–,–,–,·,–,·
CCn1c(=O)c2[nH]c(SC)nc2n(CC)c1=O,–,–,–,–,–,–
COC(=O)[C@@]1(Cc2ccc(OC)cc2)[C@H]2c3cc(C(=O)N4CCCC4)n(Cc4ccccc4)c3C[C@H]2CN1C(=O)c1ccccc1,?,·,10µM,?,·,–
O=c1[nH]c(=S)[nH]c2c1C(c1ccc(Cl)cc1)OC(C1CCCCC1)C2 (stereo not drawn),–,?,–,?,–,?
CCCCN(CCCC)CCNC(=O)c1cc(=O)[nH]c2ccc(S(=O)(=O)N3CCCCCC3)cc12,·,–,·,·,–,·
COc1ccc(-c2ccc(SCC(=O)c3ccc(F)cc3)nn2)cc1OC,–,–,?,–,–,–
COC(=O)c1ccccc1NC(=O)N1CCN(C(=O)c2ccco2)CC1,?,–,7.3µM,–,–,–
COC(=O)N(C)C[C@H]1OCc2cn(nn2)CCCC(=O)N([C@@H](C)CO)C[C@@H]1C,–,–,–,–,–,–
SMILES,KB-3-1 tox,TGFb SMAD3 inh,KB-V1 MDR tox,HT1080 IDH1KD tx,HepG2 viability,HT1080-NT tox
O=C(NCCN1CCOCC1)c1cc(-c2ccc(Cl)cc2)on1,–,–,20.6µM,–,–,–
Cc1ccc(CN(C)C(=O)c2ccc(NS(=O)(=O)c3ccc4[nH]c(=O)[nH]c4c3)cc2)cc1,–,?,?,–,–,–
CCN(CC(=O)NCc1ccc(F)cc1)C(=O)/C=C/c1ccc(S(=O)(=O)N(CC)CC)cc1,?,–,?,4.61µM,–,16.4µM
CCCCCCOC(=O)C[N+](C)(C)CCOC1CC2CCC1(C)C2(C)C (stereo not drawn),–,–,–,–,–,–
O=C(/C=C/c1ccc([N+](=O)[O-])s1)N1CCCC1,?,11µM,?,–,20µM,?
Cc1ccc2cccc(NC(=S)NC(=O)c3ccn(C)n3)c2n1,–,–,–,7.94µM,–,7.94µM
CC(C)Cn1nc(NC(=O)C(C)(C)C)c2cc3ccccc3nc21,–,–,–,–,–,–
Oc1ccc(C[C@H]2CN([C@@H](Cc3ccccc3)CN3CCC[C@@H]3CN3C(=S)NC[C@@H]3Cc3ccccc3)C(=S)N2CC2CCCCC2)cc1,–,13µM,–,?,–,23µM
O=C(/C=C/c1cn(-c2ccccc2)nc1-c1ccc2c(c1)OCCO2)NCCO,–,–,–,–,–,–
O=C(Nc1ccc2c(c1)OCCO2)C(C1CC1)N1CCN(c2ccc(C(F)(F)F)cn2)CC1 (stereo not drawn),–,?,–,–,–,–
CCCN1C[C@@H](C)[C@@H](OC)CN(C)C(=O)c2ccc(NC(=O)c3cccc(F)c3)cc2OC[C@H]1C,–,·,–,–,·,–
CC(NC(=O)Cc1ccc(NS(=O)(=O)c2cccc(C(F)(F)F)c2)cc1)c1ccccn1 (stereo not drawn),?,–,21µM,–,–,–
COc1ccc(/C=N/Nc2nc(C)cc(-c3ccccc3)n2)cc1OC,–,–,–,–,–,–
COc1ccc(C=CC(=O)c2cc(O)ccc2O)cc1,–,–,–,18.4µM,–,16.4µM
Cc1nc2ccccc2nc1/C=C/c1ccc(N(C)C)cc1,5.2µM,–,?,·,–,·
Cc1cnc2c(c1SCC(=O)Nc1ccc(F)cc1F)c(=O)n(C)c(=O)n2C,–,–,–,·,–,·
O=C(NCc1cc(Cl)cc(Cl)c1)c1ccc2nc([C@@H]3O[C@H](CO)[C@@H](O)[C@H]3O)[nH]c2c1,–,–,–,–,–,–
Cc1ccc(NC(=O)CSC2=C(C#N)C(c3ccco3)CC(=O)N2)cc1 (stereo not drawn),?,–,?,–,–,–
CC1CCN(S(=O)(=O)c2ccc3nc(NCc4ccc(F)cc4)ccc3c2)CC1,–,12.6µM,–,·,–,·
COc1ccc(-c2ccc3c(c2)O[C@H](CN(C)C(=O)Nc2ccccc2F)[C@@H](C)CN([C@H](C)CO)S3(=O)=O)cc1,?,–,12µM,–,–,–
COC(=O)COc1cccc2c(=O)n(CC(=O)NCc3ccc(F)cc3)ccc12,1.46µM,–,?,3.66µM,–,?
CC(NC(=O)CN1C(=O)COc2ccc(S(=O)(=O)N3CCCCCC3)cc21)c1ccccc1 (stereo not drawn),–,?,–,·,–,·
CCCn1c2c(c(=N)c3c1CCC3)CCCC2,?,–,?,–,–,–
CCN(Cc1ccccc1)C(=O)CCS(=O)(=O)c1cc(Br)cc2c1N(C(=O)C1CC1)CC2,–,–,–,·,–,·
O=C(N/N=C/c1ccc(Cl)cc1)c1n[nH]c2c1CCCC2,4.6µM,?,1.3µM,0.52µM,–,0.41µM
C=CCn1c(SCC(=O)NCc2ccco2)nc2ccccc2c1=O,–,–,–,–,–,–
O=C(CSc1ccc2nnc(-c3cccc(F)c3)n2n1)NCc1ccco1,–,–,16.4µM,–,–,–
